Among the data in PubChem BioAssay AID588397 (National Center for Advancing Translational Sciences (NCATS), 2011) are Potency values, retold here.

In all, about 1,300 compounds went through this assay and about 1,000 (77%) were called active. Roughly 7% stayed inconclusive and do not appear here. Calls come from the whole dose curve; as a rule, active = well fitted inhibition curve with a large enough effect; inconclusive = small, poorly fitted or top-dose-only effect; inactive = no such curve, though single readings can be large or run the other way. So high a share suggests a set chosen from earlier hits. This is one part of the list.
Potency is the fitted concentration of half-maximal effect.

The nature of this test: qHTS of small molecules that selectively kill Giardia lamblia: Hit Validation.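 Note: viability measured as ATP content by luminescence so killing lowers signal; trophozoites exposed to compounds for 48 h anaerobically at 37 °C; nearly all actives have a fitted effect of over 65% in size.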 The following applies: Giardia lamblia trophozoite viability, dose-response; series mostly up to 38.3 µM. The gist of the method: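 HTS viability screen: compound-treated trophozoites (100 cells/well) are kept anaerobic at 37 deg C for 48 hrs, and surviving cells are detected through ATP-dependent luminescence.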
For `O=C(Cc1c(F)cccc1Cl)Nc1ncc([N+](=O)[O-])s1`, the Potency was 206 nM (active). Turning to `O=C(N/N=C\c1ccc([N+](=O)[O-])s1)c1cncc(Br)c1`, the Potency is 2900 nM (active). For `CCC1CCCCN1C(=O)c1ccc([N+](=O)[O-])o1` (configuration not stated) the value was 1830 nM (active); for `CC12CN3CC(C)(CN(C1)C3c1ccc([N+](=O)[O-])o1)C2` (configuration not stated), 1300 nM (active); for `O=[N+]([O-])c1cncn1CCN1CCOCC1`, 326 nM (active). With `O=[N+]([O-])c1ccc(/C=N/Nc2ncccc2[N+](=O)[O-])s1` the figure was 2310 nM (active); with `O=C(Cn1ccnc1[N+](=O)[O-])NCc1ccccc1`, 1300 nM (active); with `COc1ccc(C(=S)NC2CCCCC2)cc1`, 1030 nM (active). For `O=C(Cc1ccccc1)Nc1nnc(-c2cccs2)s1` the value was 1450 nM (active); for `Cc1ccc(NC(=O)CN2C(=O)S/C(=C/c3ccc(O)c([N+](=O)[O-])c3)C2=O)cc1C`, 1300 nM (active). In the case of `O=C(c1cc(Cl)ccc1Cl)N1CCN(Cc2ccccc2)CC1`, the Potency entry is “inactive”. Take `COc1ccc(-n2nc([N+](=O)[O-])c(=NCc3cccnc3)n2O)cc1`: the Potency is 2590 nM (active). For `O=C(N/N=C/c1ccc([N+](=O)[O-])s1)c1ccccc1` the value was 1630 nM (active).

Consider `Cc1ccc(CC(=O)Nc2ncc([N+](=O)[O-])s2)cc1`, for which the Potency is 130 nM (active). On to `COc1ccc2c3n([n+]([O-])c2c1)CCN=C3c1cc(Cl)c(N)c(Cl)c1`, for which the Potency is 183 nM (active). For `CC/C=C1/N=C2C(=O)N(C)C(=O)N=C2N(C)N1` the value was 130 nM (active). `Cc1oc2cc([N+](=O)[O-])c(O)c([N+](=O)[O-])c2c1C(=O)c1ccc(Br)cc1`: the Potency is 2310 nM (active). For `COc1cc2nc(N3CCN(C)CC3)nc(NC(C)C)c2cc1OC` the value was 918 nM (active); for `O=C(Nc1ncc([N+](=O)[O-])s1)c1cccc([N+](=O)[O-])c1`, 290 nM (active); for `O=C(Nc1nnc(SCC(=O)N2CCOCC2)s1)c1ccccc1Cl`, 5790 nM (active).

On to `C(=NN1CCCCCC1)c1ccc2ccccc2n1`, for which the Potency is 1030 nM (active).

For `O=[N+]([O-])c1ccc(N2CCN(Cc3ccc([N+](=O)[O-])o3)CC2)cc1`, the Potency was 516 nM (active). With `COc1ccc(-c2coc3cc(O)ccc3c2=O)cc1`, the Potency is 1160 nM (active). In the case of `Cc1cccc(C)c1OCC(=O)N(Cc1cccs1)C1CCS(=O)(=O)C1` (configuration not stated), the Potency entry was “inactive”. With `COc1ccc(OC)c2c(C)c(C)[nH]c12` the entry was “inactive”; with `O=C(c1ccco1)N1CCN(c2c([N+](=O)[O-])nn(-c3ccc(Cl)cc3)[n+]2[O-])CC1`, 918 nM (active); with `Nc1c(Cl)cc(C2=NCCn3c2c2ccccc2[n+]3[O-])cc1Cl`, 326 nM (active). In the case of `CCN(CC)C(=O)CSc1nnc2nnc3cc(Cl)ccc3n12`, the Potency is 1300 nM (active). For `Cc1ccc(N2CC(C(=O)Nc3ncc([N+](=O)[O-])s3)CC2=O)cc1` (configuration not stated) the value was 365 nM (active); for `COc1ccc(C2CC(c3ccccc3)Nc3ncnn32)cc1` (configuration not stated), “inactive”. Turning to `C[C@@H]1CN([C@H](C)CO)C(=O)c2cc(NC(=O)Nc3ccc4c(c3)OCO4)ccc2O[C@H]1CN(C)Cc1ccncc1`, the Potency entry was “inactive”. With `NC(=O)C1CCN(c2ncccc2[N+](=O)[O-])CC1` the figure was 1160 nM (active); with `CCn1c(=NC(=O)c2cccc(N3C(=O)CCC3=O)c2)sc2c(OC)ccc(OC)c21`, 2310 nM (active); with `CCC12CN3CC(CC)(CN(C1)C3c1ccc([N+](=O)[O-])o1)C2=O` (configuration not stated), 4100 nM (active). As to `O=C(N/N=C/c1ccc([N+](=O)[O-])o1)c1cn2ccc3ccccc3c2n1`, the Potency is 918 nM (active). For `CN(C)C(=O)c1cc([N+](=O)[O-])cc([N+](=O)[O-])c1N(C)C` the value was 818 nM (active). For `O=[N+]([O-])c1ccc(/C=N/Nc2nc(N3CCCC3)nc(N3CCCC3)n2)o1` the value was 2050 nM (active). For `O=C(NCC1CCCO1)c1ccc([N+](=O)[O-])o1` (configuration not stated) the value was 1160 nM (active); for `Cn1c([N+](=O)[O-])cnc1N1CCN(c2nncs2)C1=O`, 365 nM (active); for `O=[N+]([O-])c1ccc(N2CCN(CCO)CC2)c2ncccc12`, 1450 nM (active). With `Cc1ccc(OCC(=O)Nc2ccc(C)c(F)c2)c([N+](=O)[O-])n1`, the Potency is 5790 nM (active). With `O=C1C2C3C=CC(C3)C2C(=O)N1Nc1ccc([N+](=O)[O-])cc1[N+](=O)[O-]` (configuration not stated) the figure was 4100 nM (active); with `O=c1c(-c2ccc(F)cc2)coc2cc(O)ccc12`, 918 nM (active); with `Cc1ccc(NC(C)C(=O)N/N=C/c2ccc([N+](=O)[O-])s2)cc1` (configuration not stated), 2900 nM (active). With `Cc1onc(-c2ccccc2)c1C(=O)Nc1ncc([N+](=O)[O-])s1` the figure was 579 nM (active). For `O=C(NCC1CCN(Cc2ccccc2F)CC1)Nc1ccccc1F` the value was “inactive”.

As for `Cn1cccc1C1CCCN1CC(=O)Nc1ccc(F)c(F)c1F` (configuration not stated), the Potency entry is “inactive”.

For the compound `O=C(Nc1ccc(O)c2c(=O)cc(-c3ccccc3Cl)oc12)c1ccc(F)cc1`, the Potency entry is “inactive”.

Regarding `O=c1c([N+](=O)[O-])cccn1Cc1cccc(Cl)c1`, the Potency is 4600 nM (active).

Take `O=C(N/N=C/c1ccc([N+](=O)[O-])s1)c1cccnc1`: the Potency is 2310 nM (active). Take `Cc1oc2c(c1C(=O)O)C(=O)c1ccccc1C2=O`: the Potency was 3260 nM (active). With `Cc1ccc(OCC(=O)N/N=C/c2ccc([N+](=O)[O-])o2)cc1` the figure was 729 nM (active); with `COc1ccc(CNC(=O)CN2C(=O)COc3ccc(S(=O)(=O)N4CCCCC4)cc32)cc1`, “inactive”. For `O=C1SCCN1N=Cc1ccc([N+](=O)[O-])o1` the value was 326 nM (active); for `O=C(O)CCCCCNS(=O)(=O)c1cccc2c1C(=O)c1ccccc1C2=O`, 3650 nM (active).

Turning to `CCOC(=O)Cc1csc(SCC(=O)NC2CCCCC2)n1`, the Potency result was “inactive”. For `COc1ccc(-c2ncn(CCC#N)c2[N+](=O)[O-])cc1` the value was 206 nM (active); for `O=C(CNc1ccccc1)N/N=C/c1ccc([N+](=O)[O-])o1`, 1030 nM (active). Regarding `Cc1ccccc1Cn1nnc2c1C(=O)c1ccccc1C2=O`, the Potency is 2900 nM (active). With `CC1CCCN(C(=O)c2ccc([N+](=O)[O-])o2)C1` (configuration not stated) the figure was 5160 nM (active); with `COc1cc2c(cc1OC)-c1c(OC)c(OC)cc3ccnc(c13)C2=O`, 579 nM (active); with `O=C(Nc1ncc([N+](=O)[O-])s1)C1CC(=O)N(c2ccc(F)cc2)C1` (configuration not stated), 1030 nM (active). `O=[N+]([O-])c1cccc(/C=C/c2nc[nH]c2[N+](=O)[O-])c1`: the Potency is 2050 nM (active).

Consider `O=[N+]([O-])c1cccn2cc(-c3ccc(Br)cc3)nc12`, for which the Potency is 729 nM (active). With `Cc1ccc(C(=O)N/N=C/c2ccc([N+](=O)[O-])s2)cc1`, the Potency is 1030 nM (active). With `COc1ccc(C(=O)C(C)OC(=O)CNC(=O)c2ccco2)cc1` (configuration not stated) the figure was 20500 nM (active); with `CC(Oc1ccccc1)C(=O)Nc1nnc(S(=O)(=O)N2CCCCC2)s1` (configuration not stated), 3650 nM (active). On to `COc1cc(/C=C/c2onc(C)c2[N+](=O)[O-])cc(OC)c1OC`, for which the Potency is 2050 nM (active). For `O=C(Nc1ccccc1)Nc1ccc(C(=O)N2CCCC2)cc1` the value was 5790 nM (active); for `Cc1cc2nc(-c3ccc[nH]c3=O)[nH]c2cc1C`, 729 nM (active). As for `Cc1ccc(CN=c2c([N+](=O)[O-])nn(-c3cccc(Cl)c3)n2O)cc1`, the Potency was 18300 nM (active). For `CCC(C(=O)N1CCOCC1)n1nc(C)n2c(cc3cc(C)ccc32)c1=O` (configuration not stated), the Potency entry is “inactive”. For `CC(=O)c1ccc(NC(=O)COC(=O)c2ccccc2N=Nc2ccc(N(C)C)cc2)cc1` the value was 3260 nM (active). With `N#C/C(=C\c1ccc(O)c([N+](=O)[O-])c1)c1nc2ccccc2s1` the figure was 1830 nM (active); with `CCOC(=O)c1c(C)oc2c1C(=O)c1ccccc1C2=O`, 5160 nM (active); with `O=C(N/N=C/c1ccc([N+](=O)[O-])o1)c1cc2c(ccc3ccccc32)o1`, 729 nM (active). For `CCOC(=O)c1cc([N+](=O)[O-])sc1NC(=O)CC` the value was 1030 nM (active). With `Cc1ccc(/C=N/Nc2ccnc3cc(Cl)ccc23)c(C)c1`, the Potency is 365 nM (active). For `CC1CCc2c(sc(NC(=O)Cn3cnc([N+](=O)[O-])n3)c2C(N)=O)C1` (configuration not stated) the value was 18300 nM (active); for `COc1cccc(-c2cc3nc4c(c(NCC(C)(C)CN(C)C)n3n2)CCCC4)c1`, 579 nM (active); for `CC(=O)Nc1ccc(/C=C/c2noc(-c3ccccc3O)n2)cc1`, “inactive”.

In the case of `O=C1c2ccc3c4c(ccc(c24)C(=O)N1CCCCO)C(=O)N(CCCCO)C3=O`, the Potency is 1830 nM (active). For `CCCC12CN3CC(C)(CN(C1)C3c1ccc([N+](=O)[O-])o1)C2=O` (configuration not stated) the value was 1830 nM (active); for `NCCCn1c(C(=O)c2ccc(Cl)cc2)c2ccc(C(F)(F)F)cc2[n+]1[O-]`, 410 nM (active); for `CCn1cc(C(=O)NCCC(C)C)c(=O)c2cc(F)c(N3CCN(C(=O)c4ccco4)CC3)cc21`, “inactive”.

With `CN1C(=O)/C(=C/c2ccc(O)c([N+](=O)[O-])c2)N(C)C1=S`, the Potency was 3260 nM (active). Turning to `COC(=O)[C@]1(C)N[C@H](CN(C)S(=O)(=O)c2ccc(-c3ccccc3)cc2)[C@@H]2C(=O)N(Cc3ccccc3)C(=O)[C@@H]21`, the Potency result is “inactive”. For `Cc1nc2c(o1)C(=O)c1ccccc1C2=Nc1ccccc1` the value was 6500 nM (active); for `CCn1ncc([N+](=O)[O-])c1C(=O)Nc1nc2cccc(C)c2s1`, 4100 nM (active); for `CC(=O)NC(Cc1cccc(F)c1)C(=O)NC1CCN(c2ncccc2[N+](=O)[O-])CC1` (configuration not stated), 2310 nM (active).

For `CN(C)c1nc(=Nc2cccc(Cl)c2)ss1`, the Potency is 11600 nM (active).

As to `CC(=O)N1CCN(c2ccc(S(C)(=O)=O)cc2[N+](=O)[O-])CC1`, the Potency was 1030 nM (active).

`Cc1cc(C)c2nc(NC(=O)c3ccc([N+](=O)[O-])o3)sc2c1`: the Potency was 1160 nM (active). With `CCN1C[C@@H]2[C@@H]3C(=O)N(Cc4ccccc4)C(=O)[C@@H]3[C@](C)(C1=O)N2C(=O)c1ccccc1` the entry was “inactive”.

As for `Cc1cccc(N=Nc2c(C)c(C#N)c(O)[nH]c2=O)c1`, the Potency is 3650 nM (active). Regarding `O=C(NCc1ccccc1CN1CCCC1)c1cccc(S(=O)(=O)N2CCCC2)c1`, the Potency entry was “inactive”. `CCN1C[C@@H]2[C@@H]3C(=O)N(C)C(=O)[C@@H]3[C@](C)(C1=O)N2C(=O)c1ccc(Cl)c(Cl)c1`: the Potency entry was “inactive”. With `CCS(=O)(=O)CCn1c([N+](=O)[O-])cnc1C` the figure was 918 nM (active); with `CCOC(=O)N=Nc1c2ccccc2c2nc3no[nH]c3nc12`, 365 nM (active); with `COCCNC(=O)/C(C#N)=C/c1ccc(O)c([N+](=O)[O-])c1`, 4600 nM (active). For `O=C(N/N=C/c1ccc([N+](=O)[O-])o1)c1cn(-c2ccccc2)nc1-c1ccc(F)cc1` the value was 516 nM (active); for `O=C(N/N=C/c1cc2c(cc1[N+](=O)[O-])OCO2)c1ccccn1`, 7290 nM (active). With `COc1ccc(CCNC(=O)CSc2ccsc2[N+](=O)[O-])cc1OC` the figure was 516 nM (active). Regarding `COc1cc2c3c(c1OC)C1(C=CC(=NNC(N)=O)C=C1)CC3N(C(C)=O)CC2` (configuration not stated), the Potency entry is “inactive”. As to `O=[N+]([O-])c1nn(-c2ccc(Cl)cc2)n(O)c1=NCc1ccncc1`, the Potency is 3650 nM (active). With `O=C(N/N=C/c1ccc([N+](=O)[O-])o1)c1sc2ccccc2c1Cl` the figure was 1300 nM (active); with `O=C(COC(=O)c1ccc(Br)o1)Nc1ncc([N+](=O)[O-])s1`, 2310 nM (active).
